High-throughput results: PubChem, National Center for Advancing Translational Sciences (NCATS)
NS1 function inh: qHTS Assay for Inhibitors of Influenza NS1 Protein Function. Potency, µM (top dose mostly 46.1 µM), for inactives: top-dose activity, positive = more growth. hit rate 0.4% among 270,000. AID 2326, 2010; note: potency is the fitted concentration of half-maximal effect; actives are rising curves; nearly all actives have a fitted effect of over 50% in size
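Growth recovery, yeast-based: influenza A NS1 expressed in S. cerevisiae causes slow growth, and suppressors are detected by OD600. The parent strain without NS1 is used as positive control.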
Cycloheximide cs: Cycloheximide Counterscreen for Small Molecule Inhibitors of Shiga Toxin | cell reporter, cycloheximide protein synthesis inhibition counterscreen | max response, % | hit rate 12% among 300,000 | AID 2314, 2010; in the data active = max response mostly above about 13%, no sharp cut-off; inactive = mostly below about 14%; note: read at 38.3 µM for the half of the compounds with a filed dose; 0% is about no effect
Shiga toxin inh: A qHTS for Small Molecule Inhibitors of Shiga Toxin. inhibition, % at 38.7 µM. AID 2315, 2010. hit rate 9.2% among 290,000. Vero cells, Shiga toxin protein synthesis inhibition reporter; in the data active = inhibition mostly above about 28%, no sharp cut-off; inactive = mostly below about 43%; note: 0% is about no effect
SARS PLP yeast: qHTS of Yeast-based Assay for SARS-CoV PLP; S. cerevisiae expressing SARS-CoV PLpro, growth rescue; Potency, µM (doses to about 32.9 µM), without a hit: at the top dose activity, positive = growth rescue, hits mostly activators; hit rate 0.19% among 330,000; note: potency is the fitted concentration of half-maximal effect; 0% is about no effect; nearly all actives have a fitted effect of over 55% in size
An asterisk follows results filed as active; ? = inconclusive; . = not tested or not shown; + = active, no number; [ ] = dose if it differs, or a comment. Hits are enriched below; roughly 12% of the tested compounds scored in any of these assays. Unless noted, calls come from the whole dose curve.

SMILES	NS1 function inh	Cycloheximide cs	Shiga toxin inh	SARS PLP yeast
CCCn1cnc2cc(NCc3ccccn3)ccc21	-8.5%	36.7*	85.3*	-10.6%
CC(O)c1cccc(NC(=O)CCCc2ccccc2)c1 (stereo not given)	2.6%	12.2	48.6*	1.2%
COc1ccc(CCc2nnc(CCC(=O)NCc3cnc4ccccn34)o2)cc1	5.7%	-1.3	17.5	-1.4%
CCC(=O)Nc1ccc(NC(=O)CSc2nnnn2C2CCCC2)cc1C	10.5%	2.9	-6.5	-1.0%
CCC(C(=O)O/N=C(\N)c1cccc(C)c1)c1ccccc1 (stereo not given)	1.7%	23.8*	114.7	-25.1%
Cc1ccc(C)n1-n1cnc2sc(-c3ccccc3)cc2c1=O	-32.6%	14.3*	19.4	-18.9%
CCOC(=O)c1c(C)n(OCc2ccccc2)c2ccc3c(no[n+]3[O-])c12	-35.4%	0.6	-2.3	1.9%
COc1ccc(-c2nc(NC(=O)Cn3cnnn3)sc2C)cc1	.	15.1	-2.8	0.0%
CCCCc1c(O)n(-c2ccccc2)[nH]c1=O	.	3.9	-5.3	.
Cn1nnnc1SCc1nc2ccccc2[nH]1	-3.2%	33.7*	62.3	1.9%
CN(C(=O)COC(=O)c1ccc(=O)n(Cc2ccccc2)n1)C1CCCCC1	.	.	.	-2.0%[6.58 µM]
COc1cccc(C(=O)NC(=S)Nc2ccc(N(C)C)cc2)c1	-3.6%	33.6*	101.7*	-17.2%
O=S(=O)([N-]c1nc2ccccc2nc1-[n+]1ccccc1)c1ccccc1	6.1%	-3.2	8.8	-22.8%
CCOC(=O)c1cnc(SCC(=O)Nc2ccc(N3CCOCC3)cc2)nc1N	6.2%	-3.3	-3.1	1.8%
O=C(CCSc1ccc(Cl)cc1)N1CCCCCC1	-17.0%	20.6*	61.5*	3.7%
CC(=O)N(C)c1ccc(NC(=O)c2ccco2)cc1	5.2%	29.7*	151.8*	1.6%
O=S(=O)(c1cccc(NC(=S)Nc2ccc(Br)cc2Cl)c1)N1CCOCC1	3.7%	-3.6	21.0	1.5%
CCN(CC)C(=O)NCc1c(C)cc(C)cc1C	.	-1.5	-3.8	-0.5%
COc1ccc(S(=O)(=O)N2CCOC2CNC(=O)C(=O)NCCN2CCOCC2)cc1C (stereo not given)	4.9%	-0.8	2.9	2.1%
COc1cccc(CNC(=O)c2ccc(CS(=O)(=O)Cc3ccc(C)cc3)o2)c1	.	-2.9	-4.6	-3.5%
CC(=O)c1cc2c(cc1NC(=O)c1ccco1)OCCO2	-0.5%	9.9	15.2	0.6%
COc1ccccc1C(=O)NC(=O)CSc1ccc(C)c(C)c1	.	.	.	-7.9%
N#CCSc1nnc(COc2ccc3ccccc3c2)o1	-49.1%	67.1*	93.4*	-17.1%
COc1ccc(N2CCN(C(=O)c3ccc4c(=O)n(CCc5ccc(OC)c(OC)c5)c(=O)[nH]c4c3)CC2)cc1	.	9.3	-14.2	-4.5%
O=C1C(Cl)=C(Nc2ccc(F)cc2)C(=O)N1CCc1ccccc1	-1.2%	59.4*	81.7*	0.7%
SMILES	NS1 function inh	Cycloheximide cs	Shiga toxin inh	SARS PLP yeast
COc1cccc(Nc2nc(-c3sc(NC(=O)CC(C)C)nc3C)cs2)c1	1.6%	11.9	15.4	-1.4%
c1ccc(SCc2nc3ccccc3[nH]2)nc1	-13.4%	26.0*	59.8*	-2.8%
COc1ccccc1NC(=S)N1CCC(C(=O)c2ccc(F)cc2)CC1	.	-4.1	-16.1	2.1%
Fc1ccccc1/C=N/n1cc(-c2ccccc2)[nH]c1=S	-32.3%	18.0*	63.6*	1.8%
Cc1cccc(Nc2nnc(SCC(=O)NC(=O)Nc3ccc4c(c3)OCCO4)s2)c1	27.4%	10.5	-8.7	23.3%
O=S(=O)(c1ccc(Cl)cc1)N1CCCN(c2nc3ccc(Cl)cc3s2)CC1	-3.2%	-1.3	-7.2	-0.9%
O=C(NC(=S)Nc1cccnc1Cl)c1ccc(F)cc1	-18.5%	48.5*	83.4*	-2.5%
Cn1cc([N+](=O)[O-])c(C(=O)Nc2ccn(C34CC5CC(CC(C5)C3)C4)n2)n1	-7.3%	15.3*	1.9	12.7%
CC1C(c2ccccc2)N(C)C(c2ccccc2)C(C)C1(O)C#Cc1ccccc1 (stereo not given)	-35.5%	6.1	-4.5	-105.6%
c1cc2c(cc1C1=NNC(=NC3CC3)SC1)OCCO2	.	-7.6	-19.7	-17.9%
CC1CCN(CCNC(=S)Nc2ccc(Cl)cc2)CC1	1.1%	10.4	-4.4	0.0%
CCOCCCNC(=O)c1ccc2c(c1)ncn2C1CCCC1	-1.0%	23.7*	28.6*	1.5%
CCCN(CC(=O)Nc1ccccc1OC)Cc1c(O)ccc2ccccc12	9.3%	-3.7	13.4	-34.5%
CNC(=O)c1sc(-c2ccccn2)nc1C	.	3.6	10.5	-1.1%
CCN(CCn1cccn1)C(=O)CCc1nnc(C2(c3ccc(Cl)cc3)CCC2)o1	-1.3%	40.5*	91.5*	-0.1%
CCOC(=O)c1cnc2c(-c3ccc(Cl)cc3)cnn2c1C	2.7%	14.1*	31.9	-0.6%
COc1ccc(C(=O)N2CCC(n3c(C)nc4cc(F)ccc43)CC2)cc1	.	-8.8	-19.2	0.1%
Fc1ccc2nc(Nc3nc4cc5c(cc4s3)OCCO5)sc2c1	9.8%	62.1*	25.2*	4.6%
COc1ccc2cc(-c3[nH]ncc3CN3CCCC3c3nonc3C)ccc2c1 (stereo not given)	-0.3%	34.6*	50.9*	-0.7%
CN1/C(=C\C(=O)COc2ccc3c(c2)OCO3)C(C)(C)c2ccccc21	-44.1%	10.7*	10.6	-15.0%
O=C(CNC(=O)C1(c2ccccc2)CC1)Nc1ccc(F)c(F)c1	.	.	.	10.8%
CCc1ccc(NC(=O)COC(=O)/C=C/c2c(C)nn(C3CCS(=O)(=O)C3)c2Cl)cc1 (stereo not given)	.	-0.9	10.4	0.0%
CNc1oc(-c2ccccc2Cl)nc1C#N	-28.5%	17.0*	48.2	-10.4%
O=C(CCNC(=O)c1ccccc1Cl)NCCCSc1ccccc1	.	.	.	14.1%
C/C(=N\N1CCCCCC1)c1c(O)n(-c2ccc(C)cc2)c(=O)[nH]c1=O	-0.6%	43.2*	+	2.1%
SMILES	NS1 function inh	Cycloheximide cs	Shiga toxin inh	SARS PLP yeast
O=C(Nc1ccc(C(=O)N2CCOCC2)cc1)c1cccc(Br)c1	1.4%	29.7*	68.9	-3.7%
Cn1c(/C=C/c2ccccc2)nc2ccccc2c1=O	-2.4%	27.9*	57.0*	1.6%
O=C(Nc1cccc2nsnc12)c1ccc2c(c1)OCCO2	-13.6%	30.3*	108.1*	-4.2%
Cc1ccn2c(NC(=O)c3ccccc3)c(-c3ccccc3)nc2c1	-11.8%	1.5	18.0	-2.6%
COc1ccc(OCc2cnc(Cl)s2)cc1	6.3%	29.3*	60.0*	0.7%
COC(=O)c1cn(CC(=O)NCc2ccco2)c2ccccc12	7.6%	15.0*	50.2*	0.0%
COc1ccccc1N1CCN(C(=O)C(C)NC(=O)c2cccc([N+](=O)[O-])c2)CC1 (stereo not given)	-9.9%	-4.5	-15.1	-2.7%
C/C(=N\NC(=O)c1ccccc1)c1c(O)n(C2CCCCC2)c(=O)[nH]c1=O	-4.1%	40.8*	66.9*	-3.5%
O=C(c1cnc2ccc3ccccc3c2c1)c1cc(F)ccc1O	-27.7%	46.1*	69.3*	-0.9%
COc1ccccc1-c1cc(C(F)(F)F)nc(S(=O)(=O)CCCC(=O)NC(C)C)n1	-4.2%	-3.2	-11.4	2.1%
